{"source": "PubChem BioAssay (NCI)", "note": "Compounds without any hit were thinned out: in the full panel of roughly 83,000, 20% have a hit.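 Treatment: one concentration, 48 hours, 96-well format. Scoring: percent growth, with anything below 10 considered active.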 Active and inactive are the calls of the source."}
{"tested_on": "HL-60(TB) leukemia", "assay": "NCI-60 one-dose screen, 48 h (100 = growth as untreated, 0 = no growth, -100 = all killed)", "details": "10 µM unless noted"}
{"smiles": "C#C[C@]1(O)CC[C@H]2[C@@H]3CC=C4c5sc(Nc6cc(C)cc(C)n6)nc5CC[C@]4(C)[C@H]3CC[C@@]21C", "growth": "-16.4% (active)"}
{"smiles": "COc1ccc(N=Nc2c(N)nn3c(N)c(C#N)c(-c4ccccc4)nc23)cc1", "growth": "80.8% (inactive)"}
{"smiles": "Cc1ccc(CSc2nc(Cl)c(C#N)c(-c3ccc(F)cc3)n2)cc1", "growth": "42% (inactive)"}
{"smiles": "COc1ccc2nc(Nc3cccc(NC(=O)c4ccc(CN5CCN(C)CC5)c(C(F)(F)F)c4)c3)ccc2c1", "growth": "-47.8% (active)"}
{"smiles": "Nc1nnc(-c2c[nH]c3ccc(F)cc23)c(-c2c[nH]c3ncccc23)n1", "growth": "63.3% (inactive)"}
{"smiles": "CN1C(=O)C(O)(CC(=O)c2cc3ccccc3oc2=O)c2ccccc21", "note": "(stereo not drawn)", "growth": "84.4% (inactive)"}
{"smiles": "Cc1nc2sccn2c1-c1nnc(SCc2ccccc2)o1", "growth": "89.9% (inactive)"}
{"smiles": "Cc1ccccc1[C@H]1C(C(=O)c2ccc(Cl)cc2)C2(N[C@@H]1c1ccccc1)C(=O)Nc1ccc(Cl)cc12", "note": "(stereo partly drawn)", "growth": "-32.2% (active)"}
{"smiles": "CCCSc1nc(NCCc2c[nH]c3ccccc23)c(C#N)c(-c2ccc(OC)cc2)n1", "growth": "40.7% (inactive)"}
{"smiles": "O=C(N/N=C/c1ccc(B(O)O)s1)c1[nH]c2ccc(Br)cc2c1-c1ccccc1", "growth": "-18.2% (active)"}
{"smiles": "O=C1NC(=NC23CC4CC(CC(C4)C2)C3)N/C1=C\\c1ccc2ncsc2c1", "growth": "-16.1% (active)"}
{"smiles": "CC1=C(C(=O)OCc2ccccc2)C(c2ccc(N(C)C)cc2)n2c(nc3ccccc32)N1", "note": "(stereo not drawn)", "growth": "73.7% (inactive)"}
{"smiles": "CC(/C=C1\\SC(=S)N(CCCC(=O)NC(CC(C)C)C(=O)O)C1=O)=C\\c1ccccc1", "note": "(stereo not drawn)", "growth": "63.4% (inactive)"}
